Results as given in PubChem BioAssay (NCI).
Compounds without any hit were thinned out: in the full panel of roughly 79,000, 15% have a hit. Calls of active or inactive are those of the source. Cut-off read from the data, not from the text of the source: active = growth inhibition above about 70%; inactive = the rest.

assay: NCI Yeast Anticancer Drug Screen. Data for the bub3 strain (AID 167); settings: S. cerevisiae bub3 mutant strain, at 50.0 µM, stronger effect = higher value
Procedure, shortened: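 In this screen, a yeast mutant lacking normal mitotic checkpoint function is challenged with compound. Relative growth versus vehicle gives the inhibition value.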

Structure (SMILES)	growth inhibition
Clc1ccc(OCC(Cn2ccnc2)c2ccc(Cl)cc2)cc1 (stereo not drawn)	99.8% (active)
CC(C)C(CC(C)(C)C)OC(=O)Nc1cccc2ccccc12 (stereo not drawn)	61.1% (inactive)
CC(=O)OC[C@@]1(C)[C@@H]2CC[C@]3(C)[C@H](C(=O)C=C4[C@@H]5CC(C)(C)CC[C@]5(C(=O)O)CC[C@]43C)[C@@]2(C)CC[C@@H]1OC(C)=O	92.7% (active)
CCOC(=O)C[n+]1c(C)sc2ccccc21	39.6% (inactive)
O=[N+]([O-])c1ccc(/C=N/O)s1	99.7% (active)
C=C(C)COc1ccccc1C(OCC)OCC	31.6% (inactive)
CCCCCCCCCCCCCC1OC(=O)C(C)=C1C(=O)O (stereo not drawn)	27.4% (inactive)
CC(C)C(Sc1nc(-c2ccccc2)c(-c2ccccc2)[nH]1)c1n[nH]c(=S)n1-c1ccccc1 (stereo not drawn)	96.9% (active)
Cc1ccc(-c2c(C#N)c(S)n(NS(=O)(=O)c3ccccc3)c(=O)c2C#N)cc1	71.2% (active)
O=C(c1ccccc1)c1ccc2c(c1Cl)C(=O)c1ccccc1C2=O	80.5% (active)
COc1cccc(C2c3cc4c(cc3OC(O)C2C)OCO4)c1O (stereo not drawn)	34.1% (inactive)
CCC[N+]1=C(/C=C/c2ccc3cccnc3c2O)C(C)(C)c2ccccc21	98.8% (active)
O=C(/C=C/c1ccccc1Cl)c1ccc(F)cc1	78.8% (active)
CCN(CC)C(=S)N=Nc1c(O)[nH]c2ccccc12	91% (active)
C[CH2][Sn]([CH2]C)([O]C(=O)c1ccccc1OC)[O][Sn]([CH2]C)([CH2]C)[O]C(=O)c1ccccc1OC	32.1% (inactive)
CCCCCCCCCCCCCCCC[N+](C)(C)C(C)c1ccc(OC)cc1 (stereo not drawn)	92.3% (active)
S=C(NCCc1ccccc1)N/N=C/c1ccc(Cl)cc1	85.6% (active)
Cc1cc(Nc2ccc(O)c(CN3CCN(Cc4cc(Nc5cc(C)nc(N)n5)ccc4O)CC3)c2)nc(N)n1	95.4% (active)
CC1C[N+](C)(C)C(C)C(=O)C1(c1ccccc1)c1ccccc1 (stereo not drawn)	28.2% (inactive)
O=C1C(Cl)=C(Cl)C(=O)C2CC=CCC12 (stereo not drawn)	99.5% (active)

Structure (SMILES)	growth inhibition
C/C(=N/O)c1ccc2c(c1)C(C)c1ccccc1-2 (stereo not drawn)	78.2% (active)
c1ccc(N/N=C2/CCCC3/C(=N\Nc4ccccc4)CCCC23)cc1 (stereo not drawn)	9.85% (inactive)
CCCC(C)C/C(C)=C\C(C)(C)C1CC(=O)N(CC)C1=O (stereo not drawn)	70.9% (active)
COC(C(=O)C1=C2Oc3c4c(cc(O)c3C(=O)C2C2=C(CCCC2)C1=O)OC(C)(C)C=C4)C(C)CCC=C(C)C (stereo not drawn)	78% (active)
Cc1cc(Br)c(NC(=O)CBr)cc1C	40.5% (inactive)
Cc1ccc(S(=O)(=O)OCCCCOS(=O)(=O)c2ccc(C)cc2)cc1	-17.2% (inactive)
Cc1ccc([N+](=O)[O-])c2c(NCCCN(C)C)c3ccccc3nc12	87.8% (active)
CCOC(=O)c1c(N2CCCC2)nsc1Nc1ccc(F)cc1	94.8% (active)
CC(=O)[C@H]1CC[C@H]2[C@@H]3CC[C@H]4C[C@@H](N5CCOCC5)CC[C@]4(C)[C@H]3CC[C@]12C	59.5% (inactive)
CC(C)CCCC(C)C1CCC2C3CCC4=CC(O)CCC4(C)C3CCC12C (stereo not drawn)	94% (active)
Nc1ccccc1SC(/C=C/NNC1=NC(c2ccccc2)C(c2ccccc2)=NN1)c1ccccc1 (stereo not drawn)	93.3% (active)
CCOC(=O)C1=C(c2ccccc2)OC(N)=C(C#N)C1c1ccc(C)cc1 (stereo not drawn)	80.1% (active)
COC1CC(OC(=O)c2ccccc2)C2OC(c3ccccc3)OCC2O1 (stereo not drawn)	15.2% (inactive)
O=C(/N=C1\N=Nc2nc(C(C(=O)c3cccs3)c3nc4n(c3O)/C(=N/C(=O)Nc3ccc(Cl)cc3)N=N4)c(O)n21)Nc1ccc(Cl)cc1 (stereo not drawn)	66.8% (inactive)
C=CCNC(=S)N/N=C(\CCC)c1ccccn1	99.5% (active)
O=C(c1cc2c(C(F)(F)F)onc2c2ccccc12)C(F)(F)F	38.9% (inactive)
O=C1C=CC(=O)C2C1Cc1ccccc1C2c1ccccc1 (stereo not drawn)	98.8% (active)
CC1SC2(C(=O)Nc3ccc([N+](=O)[O-])cc32)N(c2ccc(Cl)cc2)C1=O (stereo not drawn)	96.2% (active)
CC(=O)OCCn1c2nc(=O)[nH]c(=O)c-2nc2cc(C)c(C)cc21	8% (inactive)

assay: NCI Yeast Anticancer Drug Screen. Data for the mlh1 rad18 strain (AID 175); settings: S. cerevisiae mlh1 rad18 strain growth inhibition; at 5.0 µM (retest, dose inferred, filed as 0.5); stronger effect = higher value
Procedure, shortened: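 In this whole-cell yeast screen, a strain with altered DNA damage repair is challenged with compound, and its growth is measured against matched vehicle-treated controls.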

Structure (SMILES)	growth inhibition
Clc1ccc(OCC(Cn2ccnc2)c2ccc(Cl)cc2)cc1 (stereo not drawn)	64% (inactive)
CC(C)C(CC(C)(C)C)OC(=O)Nc1cccc2ccccc12 (stereo not drawn)	-3% (inactive)
CC(=O)OC[C@@]1(C)[C@@H]2CC[C@]3(C)[C@H](C(=O)C=C4[C@@H]5CC(C)(C)CC[C@]5(C(=O)O)CC[C@]43C)[C@@]2(C)CC[C@@H]1OC(C)=O	29% (inactive)
CCOC(=O)C[n+]1c(C)sc2ccccc21	-3% (inactive)
O=[N+]([O-])c1ccc(/C=N/O)s1	12% (inactive)
C=C(C)COc1ccccc1C(OCC)OCC	0% (inactive)
CCCCCCCCCCCCCC1OC(=O)C(C)=C1C(=O)O (stereo not drawn)	-10% (inactive)
CC(C)C(Sc1nc(-c2ccccc2)c(-c2ccccc2)[nH]1)c1n[nH]c(=S)n1-c1ccccc1 (stereo not drawn)	-3% (inactive)
Cc1ccc(-c2c(C#N)c(S)n(NS(=O)(=O)c3ccccc3)c(=O)c2C#N)cc1	16% (inactive)
O=C(c1ccccc1)c1ccc2c(c1Cl)C(=O)c1ccccc1C2=O	1% (inactive)
COc1cccc(C2c3cc4c(cc3OC(O)C2C)OCO4)c1O (stereo not drawn)	-7% (inactive)
CCC[N+]1=C(/C=C/c2ccc3cccnc3c2O)C(C)(C)c2ccccc21	25% (inactive)
O=C(/C=C/c1ccccc1Cl)c1ccc(F)cc1	8% (inactive)
CCN(CC)C(=S)N=Nc1c(O)[nH]c2ccccc12	82% (active)
C[CH2][Sn]([CH2]C)([O]C(=O)c1ccccc1OC)[O][Sn]([CH2]C)([CH2]C)[O]C(=O)c1ccccc1OC	38% (inactive)
CCCCCCCCCCCCCCCC[N+](C)(C)C(C)c1ccc(OC)cc1 (stereo not drawn)	98% (active)
S=C(NCCc1ccccc1)N/N=C/c1ccc(Cl)cc1	61% (inactive)
Cc1cc(Nc2ccc(O)c(CN3CCN(Cc4cc(Nc5cc(C)nc(N)n5)ccc4O)CC3)c2)nc(N)n1	7% (inactive)
CC1C[N+](C)(C)C(C)C(=O)C1(c1ccccc1)c1ccccc1 (stereo not drawn)	-6% (inactive)
O=C1C(Cl)=C(Cl)C(=O)C2CC=CCC12 (stereo not drawn)	90% (active)

Structure (SMILES)	growth inhibition
C/C(=N/O)c1ccc2c(c1)C(C)c1ccccc1-2 (stereo not drawn)	-113% (inactive)
c1ccc(N/N=C2/CCCC3/C(=N\Nc4ccccc4)CCCC23)cc1 (stereo not drawn)	15% (inactive)
CCCC(C)C/C(C)=C\C(C)(C)C1CC(=O)N(CC)C1=O (stereo not drawn)	-3% (inactive)
COC(C(=O)C1=C2Oc3c4c(cc(O)c3C(=O)C2C2=C(CCCC2)C1=O)OC(C)(C)C=C4)C(C)CCC=C(C)C (stereo not drawn)	4% (inactive)
Cc1cc(Br)c(NC(=O)CBr)cc1C	-2% (inactive)
Cc1ccc(S(=O)(=O)OCCCCOS(=O)(=O)c2ccc(C)cc2)cc1	2% (inactive)
Cc1ccc([N+](=O)[O-])c2c(NCCCN(C)C)c3ccccc3nc12	92% (active)
CCOC(=O)c1c(N2CCCC2)nsc1Nc1ccc(F)cc1	-2% (inactive)
CC(=O)[C@H]1CC[C@H]2[C@@H]3CC[C@H]4C[C@@H](N5CCOCC5)CC[C@]4(C)[C@H]3CC[C@]12C	76% (active)
CC(C)CCCC(C)C1CCC2C3CCC4=CC(O)CCC4(C)C3CCC12C (stereo not drawn)	-3% (inactive)
Nc1ccccc1SC(/C=C/NNC1=NC(c2ccccc2)C(c2ccccc2)=NN1)c1ccccc1 (stereo not drawn)	11% (inactive)
CCOC(=O)C1=C(c2ccccc2)OC(N)=C(C#N)C1c1ccc(C)cc1 (stereo not drawn)	-2% (inactive)
COC1CC(OC(=O)c2ccccc2)C2OC(c3ccccc3)OCC2O1 (stereo not drawn)	6% (inactive)
O=C(/N=C1\N=Nc2nc(C(C(=O)c3cccs3)c3nc4n(c3O)/C(=N/C(=O)Nc3ccc(Cl)cc3)N=N4)c(O)n21)Nc1ccc(Cl)cc1 (stereo not drawn)	-27% (inactive)
C=CCNC(=S)N/N=C(\CCC)c1ccccn1	99% (active)
O=C(c1cc2c(C(F)(F)F)onc2c2ccccc12)C(F)(F)F	0% (inactive)
O=C1C=CC(=O)C2C1Cc1ccccc1C2c1ccccc1 (stereo not drawn)	23% (inactive)
CC1SC2(C(=O)Nc3ccc([N+](=O)[O-])cc32)N(c2ccc(Cl)cc2)C1=O (stereo not drawn)	6% (inactive)
CC(=O)OCCn1c2nc(=O)[nH]c(=O)c-2nc2cc(C)c(C)cc21	9% (inactive)
